Source: the supplement of paper PMC10849652
The full data set covers some 7,900 targets. This sample favours those with a hit. About 0.6% of all pairs of compound and target were hits. Values without a mark were called inactive.

Sequence of UniProt Q969S8 (Q969S8 whole entry, looked up): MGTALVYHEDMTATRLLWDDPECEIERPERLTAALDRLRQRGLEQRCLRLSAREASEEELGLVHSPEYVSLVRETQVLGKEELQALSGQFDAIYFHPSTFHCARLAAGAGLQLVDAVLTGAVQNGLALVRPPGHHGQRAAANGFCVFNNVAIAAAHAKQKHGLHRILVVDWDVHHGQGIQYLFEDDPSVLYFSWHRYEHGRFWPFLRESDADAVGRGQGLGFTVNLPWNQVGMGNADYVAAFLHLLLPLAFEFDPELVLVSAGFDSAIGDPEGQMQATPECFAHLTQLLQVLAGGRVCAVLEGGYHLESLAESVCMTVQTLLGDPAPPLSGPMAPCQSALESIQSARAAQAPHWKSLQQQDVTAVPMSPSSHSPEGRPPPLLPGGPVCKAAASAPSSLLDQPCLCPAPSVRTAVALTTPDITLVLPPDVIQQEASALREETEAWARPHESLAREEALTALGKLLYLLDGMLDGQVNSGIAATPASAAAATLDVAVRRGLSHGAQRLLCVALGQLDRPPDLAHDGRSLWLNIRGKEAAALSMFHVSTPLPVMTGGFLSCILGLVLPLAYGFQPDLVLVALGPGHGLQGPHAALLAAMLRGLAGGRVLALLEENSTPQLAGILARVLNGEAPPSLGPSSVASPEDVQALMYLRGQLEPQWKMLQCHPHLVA
Sequence of UniProt Q53T59 (Q53T59 whole entry, looked up): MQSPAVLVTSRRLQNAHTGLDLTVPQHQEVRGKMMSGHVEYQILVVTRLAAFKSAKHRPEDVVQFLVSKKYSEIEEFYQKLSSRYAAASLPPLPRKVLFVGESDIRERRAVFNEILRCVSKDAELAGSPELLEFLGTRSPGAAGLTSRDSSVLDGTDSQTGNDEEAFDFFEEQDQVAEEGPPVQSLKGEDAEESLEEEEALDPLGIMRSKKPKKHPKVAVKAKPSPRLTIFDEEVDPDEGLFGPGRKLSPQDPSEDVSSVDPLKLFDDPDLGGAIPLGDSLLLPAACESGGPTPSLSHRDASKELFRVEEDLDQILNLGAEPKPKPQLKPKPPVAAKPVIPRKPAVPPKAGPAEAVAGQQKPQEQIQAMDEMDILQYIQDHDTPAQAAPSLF
Sequence of UniProt Q9Y613 (Q9Y613 whole entry, looked up): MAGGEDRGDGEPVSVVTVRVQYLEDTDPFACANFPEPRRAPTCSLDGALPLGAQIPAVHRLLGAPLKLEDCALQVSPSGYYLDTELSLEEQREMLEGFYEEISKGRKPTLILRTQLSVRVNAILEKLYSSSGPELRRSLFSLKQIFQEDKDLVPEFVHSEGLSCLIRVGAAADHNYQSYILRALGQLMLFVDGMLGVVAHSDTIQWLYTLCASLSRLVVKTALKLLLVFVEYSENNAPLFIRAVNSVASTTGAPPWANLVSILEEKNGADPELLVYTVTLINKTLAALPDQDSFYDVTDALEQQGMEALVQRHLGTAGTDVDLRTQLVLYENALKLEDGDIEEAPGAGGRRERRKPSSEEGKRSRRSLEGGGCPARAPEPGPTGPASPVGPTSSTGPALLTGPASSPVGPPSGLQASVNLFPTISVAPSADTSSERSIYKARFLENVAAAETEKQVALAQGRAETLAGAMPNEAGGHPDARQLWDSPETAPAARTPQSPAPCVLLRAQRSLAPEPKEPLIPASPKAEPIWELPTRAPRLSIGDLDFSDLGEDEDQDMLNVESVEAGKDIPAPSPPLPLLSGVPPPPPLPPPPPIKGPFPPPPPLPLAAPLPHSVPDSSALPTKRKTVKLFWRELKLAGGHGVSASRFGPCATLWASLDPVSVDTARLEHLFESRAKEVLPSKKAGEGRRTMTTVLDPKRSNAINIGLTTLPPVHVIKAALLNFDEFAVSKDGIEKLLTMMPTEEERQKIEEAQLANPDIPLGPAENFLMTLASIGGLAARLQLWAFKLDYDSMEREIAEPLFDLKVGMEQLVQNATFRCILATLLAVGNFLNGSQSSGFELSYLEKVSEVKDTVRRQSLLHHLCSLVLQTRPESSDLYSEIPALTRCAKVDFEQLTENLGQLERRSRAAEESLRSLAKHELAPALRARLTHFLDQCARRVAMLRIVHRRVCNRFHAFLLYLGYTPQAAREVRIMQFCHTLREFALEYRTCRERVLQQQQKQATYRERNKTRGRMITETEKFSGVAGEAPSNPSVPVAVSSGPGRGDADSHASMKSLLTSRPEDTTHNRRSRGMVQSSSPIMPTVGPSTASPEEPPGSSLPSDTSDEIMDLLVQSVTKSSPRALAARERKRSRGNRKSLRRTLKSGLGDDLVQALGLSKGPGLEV
Sequence of UniProt A6NDN3 (A6NDN3 whole entry, looked up): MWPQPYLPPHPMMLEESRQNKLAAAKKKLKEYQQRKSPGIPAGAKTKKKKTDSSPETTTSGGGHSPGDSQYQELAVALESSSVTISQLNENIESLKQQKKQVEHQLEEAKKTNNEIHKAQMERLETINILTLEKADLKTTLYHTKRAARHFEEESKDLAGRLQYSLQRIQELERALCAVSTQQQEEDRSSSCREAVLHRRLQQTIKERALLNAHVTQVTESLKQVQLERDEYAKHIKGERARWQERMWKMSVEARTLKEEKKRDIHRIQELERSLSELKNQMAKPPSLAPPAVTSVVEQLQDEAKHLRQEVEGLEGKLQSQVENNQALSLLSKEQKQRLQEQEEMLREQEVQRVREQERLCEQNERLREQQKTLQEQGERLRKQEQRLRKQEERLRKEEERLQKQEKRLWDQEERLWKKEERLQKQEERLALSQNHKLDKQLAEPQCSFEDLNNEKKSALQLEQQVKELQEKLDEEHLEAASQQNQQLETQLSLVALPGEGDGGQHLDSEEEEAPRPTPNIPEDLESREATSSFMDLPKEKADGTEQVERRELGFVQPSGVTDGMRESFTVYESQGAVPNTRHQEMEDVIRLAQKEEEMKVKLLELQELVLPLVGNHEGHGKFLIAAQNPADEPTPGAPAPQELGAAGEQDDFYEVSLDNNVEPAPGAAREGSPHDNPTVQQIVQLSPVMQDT
Sequence of UniProt P52655 (P52655 whole entry, looked up): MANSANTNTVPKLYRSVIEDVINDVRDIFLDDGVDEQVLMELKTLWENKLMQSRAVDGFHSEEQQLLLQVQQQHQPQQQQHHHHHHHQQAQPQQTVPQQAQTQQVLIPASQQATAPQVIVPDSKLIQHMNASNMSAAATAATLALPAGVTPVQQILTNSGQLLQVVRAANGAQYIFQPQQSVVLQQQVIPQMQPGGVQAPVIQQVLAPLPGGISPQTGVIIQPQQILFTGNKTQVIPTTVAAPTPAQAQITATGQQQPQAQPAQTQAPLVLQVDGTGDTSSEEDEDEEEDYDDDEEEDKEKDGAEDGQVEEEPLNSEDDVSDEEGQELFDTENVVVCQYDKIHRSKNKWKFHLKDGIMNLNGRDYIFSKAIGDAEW
Sequence of UniProt Q9UK97 (Q9UK97 whole entry, looked up): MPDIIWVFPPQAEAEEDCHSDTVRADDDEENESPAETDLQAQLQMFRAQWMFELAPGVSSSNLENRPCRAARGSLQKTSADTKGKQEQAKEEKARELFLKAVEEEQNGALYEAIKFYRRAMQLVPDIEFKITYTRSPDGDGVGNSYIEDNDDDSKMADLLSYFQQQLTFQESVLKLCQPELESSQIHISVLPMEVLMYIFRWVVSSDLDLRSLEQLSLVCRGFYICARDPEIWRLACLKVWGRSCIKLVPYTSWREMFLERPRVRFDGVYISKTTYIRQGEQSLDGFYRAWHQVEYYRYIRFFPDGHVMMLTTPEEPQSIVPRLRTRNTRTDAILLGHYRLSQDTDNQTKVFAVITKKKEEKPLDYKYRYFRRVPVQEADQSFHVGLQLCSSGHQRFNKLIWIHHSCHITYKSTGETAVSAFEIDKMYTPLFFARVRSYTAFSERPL
Sequence of UniProt Q13227 (Q13227 whole entry, looked up): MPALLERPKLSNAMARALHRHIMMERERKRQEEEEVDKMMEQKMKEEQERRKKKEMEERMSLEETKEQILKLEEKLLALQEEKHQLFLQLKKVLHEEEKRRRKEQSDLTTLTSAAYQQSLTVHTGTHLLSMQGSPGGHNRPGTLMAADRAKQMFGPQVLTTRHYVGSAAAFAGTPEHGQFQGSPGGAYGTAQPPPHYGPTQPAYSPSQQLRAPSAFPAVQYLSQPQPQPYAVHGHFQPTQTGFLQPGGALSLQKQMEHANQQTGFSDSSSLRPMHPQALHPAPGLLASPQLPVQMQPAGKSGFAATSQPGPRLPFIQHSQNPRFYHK
Sequence of UniProt P30711 (P30711 whole entry, looked up): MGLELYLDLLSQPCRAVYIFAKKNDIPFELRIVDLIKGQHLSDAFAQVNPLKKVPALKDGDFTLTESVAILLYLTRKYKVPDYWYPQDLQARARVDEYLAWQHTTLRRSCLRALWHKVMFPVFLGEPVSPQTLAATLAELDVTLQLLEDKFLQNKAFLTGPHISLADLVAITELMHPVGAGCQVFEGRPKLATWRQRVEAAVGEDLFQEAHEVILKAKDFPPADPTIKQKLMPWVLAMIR
Sequence of UniProt Q96SL8 (Q96SL8 whole entry, looked up): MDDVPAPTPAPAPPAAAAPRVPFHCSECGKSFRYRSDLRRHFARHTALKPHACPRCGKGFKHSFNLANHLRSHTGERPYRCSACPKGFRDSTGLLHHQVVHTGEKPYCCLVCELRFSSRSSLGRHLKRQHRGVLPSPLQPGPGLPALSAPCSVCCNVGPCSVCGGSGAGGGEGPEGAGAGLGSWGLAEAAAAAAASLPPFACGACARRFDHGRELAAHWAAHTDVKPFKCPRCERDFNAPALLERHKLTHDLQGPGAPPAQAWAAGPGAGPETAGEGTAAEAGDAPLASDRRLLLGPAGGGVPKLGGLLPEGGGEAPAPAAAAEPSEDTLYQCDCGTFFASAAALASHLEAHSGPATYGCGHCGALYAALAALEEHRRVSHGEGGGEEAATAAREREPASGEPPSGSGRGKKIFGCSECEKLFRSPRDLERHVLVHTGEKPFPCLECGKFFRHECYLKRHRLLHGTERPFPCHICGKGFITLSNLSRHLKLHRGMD
Sequence of UniProt P01344 (P01344 whole entry, looked up): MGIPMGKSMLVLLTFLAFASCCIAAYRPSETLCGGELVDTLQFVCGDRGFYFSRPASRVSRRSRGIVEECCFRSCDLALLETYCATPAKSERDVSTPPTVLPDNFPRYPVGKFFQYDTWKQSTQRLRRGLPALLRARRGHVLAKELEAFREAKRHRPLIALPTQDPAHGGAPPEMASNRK

The targets below were run with CNC(=O)C1=CC=CC=C1NC2=NC(=NC=C2Cl)NC3=C(C=C(C=C3)N4CCOCC4)OC (assay: log2 fold change, soluble protein after heating vs DMSO (PISA); higher = thermal stabilisation; K562 cells, 10 uM, 30 min; active = over 0.2 and 3.5 SD of the protein, either way, in both replicates (recomputed)).
In short: (§1)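 K562 cells at 2×10^6 cells/mL were treated for 30 min with 10 μM compound, and aliquots were heated for 3 min over 48°C-58°C before pooling. Extraction used PBS with 0.5% NP-40 at 4°C, and soluble protein was the supernatant after 21,000xg for 90 min, measured by TMTpro 16plex LC-MS/MS with channel sums equalised. Thermal stability values, relative to control samples and from duplicates, are log2 fold changes.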
GOPC (UniProt Q9HD26) showed a log2 fold change of 0.216.
Target HNRNPK isoform 3 (UniProt P61978) has a log2 fold change of -0.05.
HDAC10 (UniProt Q969S8) was tested, and the log2 fold change was 0.108.
In the case of HSPA2 (UniProt P54652), the log2 fold change is reported as 0.809 (active).
For FAT1 (UniProt Q14517), the log2 fold change was -0.041.
For HS1BP3 (UniProt Q53T59), the log2 fold change was -0.005.

These targets were tested with CNC(=O)c1ccc(Nc2ncc(C(F)(F)F)c(NCc3nccnc3N(C)S(C)(=O)=O)n2)cc1 [defactinib] in the same assay as above.
In short: as §1
Target HP1BP3 (UniProt Q5SSJ5) has a log2 fold change of 0.227.
Target GLS isoform 3 (UniProt O94925) has a log2 fold change of -0.139.
Target FHOD1 (UniProt Q9Y613) has a log2 fold change of -0.042.
Target GPD1 (UniProt P21695) has a log2 fold change of -0.072.
For GSE1 (UniProt Q14687), the log2 fold change was 0.027.
FAT2 (UniProt Q9NYQ8) showed a log2 fold change of 0.011.
For GREB1 (UniProt Q4ZG55), the log2 fold change was -0.008.
For FBXO9 (UniProt Q9UK97), the log2 fold change was 0.052.
Target GSTT1 (UniProt P30711) has a log2 fold change of -0.027.
With GOLGA8R (UniProt I6L899) the log2 fold change was -0.197.
In the case of HDAC7 isoform 5 (UniProt Q8WUI4), the log2 fold change is reported as -0.011.
Target GEMIN2 (UniProt O14893) has a log2 fold change of -0.041.
Target GNL3 (UniProt Q9BVP2) has a log2 fold change of 0.005.
With GTF2A1 (UniProt P52655) the log2 fold change was -0.038.
HSPA8 (UniProt E9PN89) gave a log2 fold change of 0.044.
GPS2 (UniProt Q13227) showed a log2 fold change of -0.079.
For IGF2 isoform 3 (UniProt P01344), the log2 fold change was 0.007.
FCF1 (UniProt Q9Y324) gave a log2 fold change of 0.26.
GOLGA6B (UniProt A6NDN3) was tested, and the log2 fold change was -0.211.
For FYB1 isoform 3 (UniProt O15117), the log2 fold change was -0.112.
Target GBE1 (UniProt Q04446) has a log2 fold change of -0.195.
For ICMT (UniProt O60725), the log2 fold change was -0.034.
GOPC (UniProt Q9HD26) showed a log2 fold change of 0.033.
In the case of HNRNPK isoform 3 (UniProt P61978), the log2 fold change is reported as 0.096.
With FIZ1 (UniProt Q96SL8) the log2 fold change was 0.06.
For HDAC10 (UniProt Q969S8), the log2 fold change was 0.067.
Target FAT1 (UniProt Q14517) has a log2 fold change of -0.05.
For HS1BP3 (UniProt Q53T59), the log2 fold change was -0.066.
